# Reference: the supplement of paper PMC8728848
# Only a selection was taken, and the strongest signals are over-represented in it overall.
# What was measured:
# Test in all cases: glycan array binding signal (z-score within array); higher = stronger binding
# Conditions in all cases: glycan notation: IUPAC condensed, linker removed
# [1] = biological target: Gal3S6S(b1-4)GlcNAc6S
# How it was run: (§1)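 Glycan array binding is given as a within-array Z-score, which can be read as non-binding when negative. The arrays, 3228 of them, came from the Consortium for Functional Glycomics database and were retained only where the protein sequence was available. Z-scores were averaged across arrays of the same protein sequence at different concentrations or buffers and across linkers.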
# [2] = biological target: GalNAc(b1-3)Gal(a1-4)Gal(b1-4)GlcNAc
# How it was run: as §1
# [3] = biological target: GlcNAc(a1-4)Gal(b1-4)GalNAc
# How it was run: as §1
# [4] = biological target: GlcNAc(b1-2)Man(a1-3)[GlcNAc(b1-4)][GlcNAc(b1-2)Man(a1-6)]Man(b1-4)GlcNAc(b1-4)[Fuc(a1-6)]GlcNAc
# How it was run: as §1
# [5] = biological target: GlcNAc(b1-3)Gal(b1-4)GlcNAc(b1-3)Gal(b1-4)GlcNAc(b1-2)Man(a1-3)[GlcNAc(b1-3)Gal(b1-4)GlcNAc(b1-3)Gal(b1-4)GlcNAc(b1-2)Man(a1-6)]Man(b1-4)GlcNAc(b1-4)GlcNAc
# How it was run: as §1
# [6] = biological target: GlcNAc6S(b1-3)Gal(b1-4)GlcNAc
# How it was run: as §1
# [7] = biological target: Man(a1-2)Man(a1-3)Man
# How it was run: as §1
# [8] = biological target: Man(a1-2)Man(a1-3)[Man(a1-6)]Man(a1-6)[Man(a1-2)Man(a1-3)]Man(b1-4)GlcNAc(b1-4)GlcNAc
# How it was run: as §1
# [9] = biological target: Man(a1-3)[Man(a1-6)]Man(b1-4)GlcNAc(b1-4)GlcNAc
# How it was run: as §1
# [10] = biological target: Neu5Ac(a2-3)Gal(b1-3)GalNAc
# How it was run: as §1
# [11] = biological target: Neu5Ac(a2-3)Gal(b1-3)GalNAc(b1-4)[Neu5Ac(a2-8)Neu5Ac(a2-3)]Gal(b1-4)Glc
# How it was run: as §1
# [12] = biological target: Neu5Ac(a2-3)Gal(b1-3)GlcNAc(b1-3)GalNAc
# How it was run: as §1
# [13] = biological target: Neu5Ac(a2-3)Gal(b1-4)GlcNAc(b1-3)Gal(b1-4)GlcNAc(b1-3)Gal(b1-4)GlcNAc
# How it was run: as §1
# [14] = biological target: Neu5Ac(a2-3)Gal(b1-4)GlcNAc(b1-3)Gal(b1-4)GlcNAc(b1-3)Gal(b1-4)GlcNAc(b1-2)Man(a1-3)[Neu5Ac(a2-3)Gal(b1-4)GlcNAc(b1-3)Gal(b1-4)GlcNAc(b1-3)Gal(b1-4)GlcNAc(b1-2)Man(a1-6)]GalNAc
# How it was run: as §1
# [15] = biological target: Neu5Ac(a2-3)Gal(b1-4)[Fuc(a1-3)]GlcNAc(b1-2)Man
# How it was run: as §1
# [16] = biological target: Neu5Ac(a2-3)[GalNAc(b1-4)]Gal(b1-4)Glc
# How it was run: as §1
# [17] = biological target: Neu5Ac(a2-6)Gal(b1-4)GlcNAc(b1-2)Man(a1-3)[Man(a1-6)]Man(b1-4)GlcNAc(b1-4)GlcNAc
# How it was run: as §1
# [18] = biological target: Neu5Ac(a2-6)Gal(b1-4)GlcNAc(b1-2)[Neu5Ac(a2-6)Gal(b1-4)GlcNAc(b1-4)]Man(a1-3)[GlcNAc(b1-4)][Neu5Ac(a2-6)Gal(b1-4)GlcNAc(b1-4)Man(a1-6)]Man(b1-4)GlcNAc(b1-4)GlcNAc
# How it was run: as §1
# [19] = biological target: Neu5Ac(a2-6)Gal(b1-4)GlcNAc(b1-3)Gal(b1-4)GlcNAc(b1-2)Man(a1-3)[Neu5Ac(a2-6)Gal(b1-4)GlcNAc(b1-3)Gal(b1-4)GlcNAc(b1-2)Man(a1-6)]GalNAc
# How it was run: as §1
# [20] = biological target: Neu5Ac(a2-6)Gal(b1-4)GlcNAc(b1-3)[Neu5Ac(a2-6)Gal(b1-4)GlcNAc(b1-6)]GalNAc
# How it was run: as §1
# [21] = biological target: Neu5Ac(a2-6)Gal(b1-4)GlcNAc(b1-6)[Gal(b1-3)]GalNAc
# How it was run: as §1
# [22] = biological target: Neu5Ac(a2-6)GalNAc(b1-4)GlcNAc
# How it was run: as §1
# [23] = biological target: Neu5Ac(a2-8)Neu5Ac(a2-3)[Gal(b1-3)GalNAc(b1-4)]Gal(b1-4)Glc
# How it was run: as §1
# [24] = biological target: Neu5Ac(a2-8)Neu5Gc(a2-3)Gal(b1-4)GlcNAc
# How it was run: as §1
# [25] = biological target: Fuc(a1-2)[Gal(a1-3)]Gal
# How it was run: as §1
# [26] = biological target: Fuc(a1-2)[Gal(a1-4)]Gal(b1-4)GlcNAc
# How it was run: as §1
# [27] = biological target: Fuc(a1-2)[GalNAc(a1-3)]Gal(b1-4)[Fuc(a1-3)]GlcNAc
# How it was run: as §1
# [28] = biological target: Fuc(a1-3)[Gal(b1-4)]GlcNAc(b1-4)Gal(b1-4)[Fuc(a1-3)]GlcNAc
# How it was run: as §1
# [29] = biological target: Fuc(a1-3)[GalNAc(b1-4)]GlcNAc
# How it was run: as §1
# [30] = biological target: Gal(a1-3)Gal
# How it was run: as §1
# [31] = biological target: Gal(a1-3)Gal(b1-4)GlcNAc
# How it was run: as §1
# [32] = biological target: Gal(a1-3)[Gal(a1-4)]Gal(b1-4)GlcNAc
# How it was run: as §1
# [33] = biological target: Gal(b1-3)Gal
# How it was run: as §1
# [34] = biological target: Gal(b1-3)GalNAc(b1-4)[Neu5Ac(a2-3)]Gal(b1-4)Glc
# How it was run: as §1
# [35] = biological target: Gal(b1-3)GlcNAc(b1-3)Gal(b1-4)Glc
# How it was run: as §1
# [36] = biological target: Gal(b1-3)[Neu5Ac(b2-6)]GalNAc
# How it was run: as §1
# [37] = biological target: Gal(b1-4)GlcNAc(b1-3)Gal(b1-4)GlcNAc(b1-3)Gal(b1-4)GlcNAc
# How it was run: as §1
# [38] = biological target: Gal(b1-4)GlcNAc(b1-6)[Gal(b1-3)]GalNAc
# How it was run: as §1
# [39] = biological target: GalNAc(a1-3)Gal
# How it was run: as §1
# [40] = biological target: GlcNAc(b1-3)Gal(b1-4)GlcNAc
# How it was run: as §1
# [41] = biological target: Man(a1-3)[Man(a1-6)]Man
# How it was run: as §1
# [42] = biological target: Neu5Ac(a2-3)Gal(b1-3)[Fuc(a1-4)]GlcNAc(b1-3)Gal(b1-4)[Fuc(a1-3)]GlcNAc
# How it was run: as §1
# [43] = biological target: Neu5Ac(a2-3)[GalNAc(b1-4)]Gal(b1-4)GlcNAc
# How it was run: as §1
# [44] = biological target: Neu5Ac(a2-6)Gal(b1-4)Glc
# How it was run: as §1
binder,measurement,setting,value
PX14367A-bth-493-35-493 (Bacteroides thetaiotaomicron) (protein) VSSDQVAVAGNAERLFNGAWYNLFEYGTTYANIGYRALQCQDDMMASDVVSRPKYGFNSSYQFNDVAIPSDGRTSFAWYLIYKTIDNCNTAISIKGDSEELRQAQGQALALRAFCYLHLVQHYQFTYLKDKDAPCVPIYTEPTTSGTKPKGKSTVAQVYQQIFDDLNLAQDYLTNYVRKGDGQKFKPNTDVVNGLMARAYLLTGQWGEAAKAAEAARKGYSLMTTTAEYEGFNNISNKEWIWGSPQTLSQSDASYNFYYLDATYVGAYSSFMADPHLMDTFVKGDIRLPLFQWMREGYLGYKKFHMRSDDTADLVLMRSAEMYLIEAEAKVRDGVALDQAVAPLNTLRTARGVGNYDVTGKTKEQVIDEILMERRRELWGEGFGITDVLRNQKAVERMALSEDMQKTEVDCWQEGGSFAKRNPLGHWFLNFPDGKAFSANSSYYLYAIPEKEINANPNL,glycan array binding signal (z-score),[1],0.726
same,glycan array binding signal (z-score),[2],4.2
same,glycan array binding signal (z-score),[3],-0.551
same,glycan array binding signal (z-score),[4],-0.396
same,glycan array binding signal (z-score),[5],1.06
same,glycan array binding signal (z-score),[6],-0.213
same,glycan array binding signal (z-score),[7],0.44
same,glycan array binding signal (z-score),[8],-0.608
same,glycan array binding signal (z-score),[9],0.166
same,glycan array binding signal (z-score),[10],-0.407
same,glycan array binding signal (z-score),[11],-0.448
same,glycan array binding signal (z-score),[12],-0.042
same,glycan array binding signal (z-score),[13],-0.083
same,glycan array binding signal (z-score),[14],1.29
same,glycan array binding signal (z-score),[15],-0.443
same,glycan array binding signal (z-score),[16],-0.325
same,glycan array binding signal (z-score),[17],0.504
same,glycan array binding signal (z-score),[18],-0.361
same,glycan array binding signal (z-score),[19],6.47
same,glycan array binding signal (z-score),[20],-0.601
same,glycan array binding signal (z-score),[21],0.377
same,glycan array binding signal (z-score),[22],-0.719
same,glycan array binding signal (z-score),[23],-0.3
same,glycan array binding signal (z-score),[24],11.1
SIGNR8 (Mus musculus) (protein) MAGEPEFHQSKNHEEEVTSGEQGFAEHDPEGLICSSKSLQGHLTQVPWLLLLLISLGLFLLMLATLVQVSRIRAYSQGQTQDQQGSSSLDKVAVPREQTHSGLEQIQQIQQQLTQFNASLAGLCRPCPWDWELFQGSCYLFSRTLGSWETSASSCEDLGAHLVIVNSVSEQRFMKYWNVRKNQRSWIGLSDHIHEGSWQWVDGSALKFSFWKEGEPNNDGDEDCVELFMDDWNDNKCTEQNFWVCEQPSAPCPHH,glycan array binding signal (z-score),[25],2.32
same,glycan array binding signal (z-score),[26],3.32
same,glycan array binding signal (z-score),[27],-0.386
same,glycan array binding signal (z-score),[28],-0.385
same,glycan array binding signal (z-score),[29],-0.369
same,glycan array binding signal (z-score),[30],2.62
same,glycan array binding signal (z-score),[31],3.18
same,glycan array binding signal (z-score),[32],4.59
same,glycan array binding signal (z-score),[33],4.35
same,glycan array binding signal (z-score),[34],-0.329
same,glycan array binding signal (z-score),[35],-0.386
same,glycan array binding signal (z-score),[36],-0.394
same,glycan array binding signal (z-score),[37],1.7
same,glycan array binding signal (z-score),[38],2.18
same,glycan array binding signal (z-score),[39],-0.329
same,glycan array binding signal (z-score),[40],-0.398
same,glycan array binding signal (z-score),[41],-0.373
same,glycan array binding signal (z-score),[42],-0.393
same,glycan array binding signal (z-score),[16],-0.4
same,glycan array binding signal (z-score),[43],-0.4
same,glycan array binding signal (z-score),[44],-0.394
